High-throughput results as filed in PubChem.
Compounds with a hit are over-represented: about 18% of the library has one in this group of screens.
TDP1 cell CPT – DT40-hTDP1 cell growth loss with CPT; AID 686979; chicken DT40 Tdp1-/-;hTDP1 cells + 20 nM CPT, ATP luminescence, 48 h; 420,000 compounds, 12% hits; Potency, µM (doses to about 46.2 µM), hits mostly inhibitors; further: nearly all actives have a fitted effect of over 55% in size
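Chicken DT40 Tdp1-/- cells stably complemented with human TDP1 were seeded at 400 cells/well in medium containing 20 nM camptothecin, exposed to pin-transferred compounds, and grown at 37 °C for at least 48 hr. Viability was read as ATP luminescence.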
TDP1 inh – inhibitors of human tyrosyl-DNA phosphodiesterase TDP1; recombinant TDP1, AlphaScreen DNA substrate cleavage; Potency, µM (highest dose often 130 µM), actives largely listed as inhibitors; 350,000 compounds, 0.28% hits; AID 485290; further: nearly all actives have a fitted effect of over 40% in size
Target sequence (Q9NUW8 whole entry, looked up): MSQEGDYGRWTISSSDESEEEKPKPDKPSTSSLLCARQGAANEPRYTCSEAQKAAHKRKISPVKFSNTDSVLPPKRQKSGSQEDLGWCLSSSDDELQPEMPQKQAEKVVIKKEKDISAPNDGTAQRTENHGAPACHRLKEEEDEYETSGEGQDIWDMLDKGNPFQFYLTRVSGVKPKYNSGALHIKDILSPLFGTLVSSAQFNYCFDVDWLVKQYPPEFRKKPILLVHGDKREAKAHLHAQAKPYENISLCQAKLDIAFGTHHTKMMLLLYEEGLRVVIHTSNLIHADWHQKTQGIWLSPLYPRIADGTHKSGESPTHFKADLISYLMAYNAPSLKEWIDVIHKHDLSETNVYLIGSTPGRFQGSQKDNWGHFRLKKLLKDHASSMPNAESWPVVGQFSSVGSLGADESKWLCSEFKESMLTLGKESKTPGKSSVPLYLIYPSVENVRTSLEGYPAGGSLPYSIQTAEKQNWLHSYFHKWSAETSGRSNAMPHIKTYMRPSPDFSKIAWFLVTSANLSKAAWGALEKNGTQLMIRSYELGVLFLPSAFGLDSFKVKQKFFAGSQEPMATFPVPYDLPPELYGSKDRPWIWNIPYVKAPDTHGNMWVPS
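Here, a 5' biotin and 3' phosphotyrosine-FITC DNA oligonucleotide reports Tdp1 activity: intact substrate bridges AlphaScreen beads, while cleavage leaves a 3' phosphate and drops signal. All incubations at room temperature.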
TDP1 cell noCPT – qHTS for Inhibitors of human tyrosyl-DNA phosphodiesterase 1 (TDP1): qHTS in cells in absence of CPT. DT40 Tdp1-/- hTDP1 cells, no CPT, ATP luminescence, 48 h. Potency, µM (titrated, usually from 46.2 µM), hits mostly inhibitors. 420,000 compounds, 15% hits. AID 686978, 2013; further: nearly all actives have a fitted effect of over 55% in size
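Growth of hTDP1-complemented DT40 Tdp1-knockout cells is measured by ATP luminescence after at least 48 hr compound exposure at 37 °C, with DMSO substituting for the 20 nM CPT used in the parallel screen.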
Six1-Eya2 inh – inhibitors of human Six1/Eya2 interaction; AID 651725; 360,000 compounds, 0.56% hits; AlphaScreen GST-Six1/His-Eya2 binding, biochemical; hits give low values; activity change, % (test concentration not listed); Q15475+O00167; in the data active means activity change below about -65%; inconclusive means mostly about -30% to -63%
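Six1/Eya2 binding was read as AlphaScreen signal after compounds were pinned into GST-Six1 plus His-tagged Eya2 (5X stock 250/500 nM) in pH 8.0 Tris/NaCl/TCEP buffer, beads added, then incubated 1 h, 37 C, dark.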
CtBP-E1A blk – blocks the CtBP interaction with E1A. activity change, % (no concentration beside the values). AlphaScreen GST-E1A/His-CtBP binding, 1536-well; hits give low values. 340,000 compounds, 0.49% hits; in the data active means activity change below about -65%; inconclusive means mostly about -30% to -63%
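Steps: dispense buffer (Tris pH 8.0, NaCl 300 mM, TCEP 1 mM, BSA, Tween 20); add 5X protein mix (GST-E1A, His-CtBP, 125 nM each); pin 23 nL compound; 2 h at 37 °C, dark; add 5X beads (50 ug/mL); 1 h; read.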
IL-1B inflam inh – blocks inflammasome-driven IL-1 beta release; THP-1 LPS/ATP IL-1B secretion, AlphaLISA, 16 h; hits give low values; activity change, % at 57.5 µM; 360,000 compounds, 4.7% hits; AID 743279; in the data active means activity change below about -50%; inconclusive means mostly about -30% to -49%
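THP-1 cells pretreated 1 hr with compounds (up to 57.5 uM final), then stimulated with LPS (250 ng/mL final) plus ATP (1.25 mM final); secreted IL-1B measured by AlphaLISA after 16 hr, decreased signal indicating inhibition.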
A number is an active result; [ ] = another dose, or the depositor's remark. Unless noted, the call rests on the fitted dose curve; in most records, active means well fitted curve in the direction sought with a large enough effect; inconclusive means small, poorly fitted or top-dose-only effect, or another doubt; inactive means no such curve, though single readings can be large; an effect the other way counts as inactive or inconclusive.

For COc1cc2c(c(OC)c1O)-c1ccc(OC)c(=O)cc1C(NC(=O)C(F)(F)F)CC2 (centres undefined) the results were TDP1 cell CPT 0.103µM, TDP1 cell noCPT 0.164µM, Six1-Eya2 inh inactive, CtBP-E1A blk inactive and IL-1B inflam inh inactive.
For CC(C)(C)NC(=O)C1CC2CCCCC2CN1 (centres undefined) the results were TDP1 cell CPT inactive, TDP1 inh inactive, TDP1 cell noCPT inactive, Six1-Eya2 inh inactive, CtBP-E1A blk inactive and IL-1B inflam inh inactive.
`C/C1=C\[C@@H](C)C/C=C/[C@H]2[C@@H]3O[C@]3(C)[C@@H](C)[C@H]3[C@H](Cc4c[nH]c5ccccc45)NC(=O)[C@]32C(=O)/C=C/C(=O)[C@@H]1O` gave TDP1 cell CPT 0.15µM, TDP1 inh inactive, TDP1 cell noCPT 0.15µM, Six1-Eya2 inh inactive, CtBP-E1A blk inactive and IL-1B inflam inh -105.
Screening CC(=O)OC1(C)CC(C)C(=O)C(C(O)CC2CC(=O)NC(=O)C2)C1 (centres undefined) returned TDP1 cell CPT 0.18µM, TDP1 cell noCPT 0.21µM, Six1-Eya2 inh inactive, CtBP-E1A blk inactive and IL-1B inflam inh -109.
Screening NCCc1ccc(S(N)(=O)=O)cc1 returned TDP1 cell CPT inactive, TDP1 inh inactive, TDP1 cell noCPT inactive, Six1-Eya2 inh inactive, CtBP-E1A blk inactive and IL-1B inflam inh inactive.
`Cc1ccc(-n2c(C)nc3ccccc3c2=O)cc1C` gave TDP1 cell CPT inconclusive, TDP1 inh inactive, TDP1 cell noCPT 14.6µM, Six1-Eya2 inh inactive and IL-1B inflam inh inactive.
For CC(C)C1CN1CC(O)Cn1ccnc1[N+](=O)[O-] (centres undefined) the results were TDP1 cell CPT 18µM, TDP1 cell noCPT inconclusive, Six1-Eya2 inh inactive, CtBP-E1A blk inactive and IL-1B inflam inh inactive.
Screening COc1cccc(C(=O)C2CCCN(Cc3ccc(F)cc3)C2)c1 (centres undefined) returned TDP1 cell CPT inactive, TDP1 cell noCPT inactive, Six1-Eya2 inh inactive, CtBP-E1A blk inactive and IL-1B inflam inh inactive.
For COc1ccc(Br)cc1CNCCc1ccc2c(c1)OCO2 the results were TDP1 cell CPT inactive, TDP1 cell noCPT inconclusive, Six1-Eya2 inh inactive, CtBP-E1A blk inactive and IL-1B inflam inh inconclusive.
Screening Cc1cccc(N2CCN(C(=O)CCS(=O)(=O)c3ccc4c(c3)oc(=O)n4C)CC2)c1C returned TDP1 cell CPT inconclusive, TDP1 inh inactive, TDP1 cell noCPT inconclusive, Six1-Eya2 inh inactive, CtBP-E1A blk inactive and IL-1B inflam inh inactive.
Cc1ccc(NP(=O)(Oc2ccccc2F)Oc2ccccc2F)cc1C was read as TDP1 cell CPT inconclusive, TDP1 inh inactive, TDP1 cell noCPT inconclusive, Six1-Eya2 inh inactive, CtBP-E1A blk inactive and IL-1B inflam inh -84.
Screening CN1CC(C(=O)c2ccc(Cl)cc2)C(c2ccccc2)C1 (centres undefined) returned TDP1 cell CPT inconclusive, TDP1 cell noCPT inconclusive, Six1-Eya2 inh inactive and IL-1B inflam inh inactive.
COC(=O)C1=C(c2cc3ccccc3o2)C[C@@H]2CC[C@H]1N2C(=O)N1CCCCC1 was read as TDP1 cell CPT 4.6µM, TDP1 cell noCPT 2.3µM, Six1-Eya2 inh inactive, CtBP-E1A blk inactive and IL-1B inflam inh inactive.
`Cc1ccccc1C1CC(=O)Nc2ccc3ccccc3c21` (centres undefined) gave TDP1 cell CPT 11.6µM, TDP1 inh inactive and TDP1 cell noCPT 11.6µM.
Screening O=Nc1c(-c2ccccc2)n(O)[n+]([O-])c1-c1ccccc1 returned TDP1 cell CPT inconclusive, TDP1 cell noCPT 21µM, Six1-Eya2 inh inactive, CtBP-E1A blk inactive and IL-1B inflam inh inactive.
